From the supplement of paper PMC10849652
About 7,900 targets were measured; listed, in parts, are those with a hit and a random draw of the rest. About 0.6% of all pairs of compound and target were hits.

Assays:
Assay in all cases: log2 fold change, soluble protein after heating vs DMSO (PISA); higher = thermal stabilisation; K562 cells, 10 uM, 30 min; active = over 0.2 and 3.5 SD of the protein, either way, in both replicates (recomputed)
[1] = compound: C1=CC=C(C=C1)[C@H](COC2=CC3=C(C=C2)NC(=O)N3)NC(=O)C4=CC=CN(C4=O)CC5=CC(=C(C=C5)F)F
In short: (§1)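 K562 cells at 2×10^6 cells/mL were treated with 10 μM compound for 30 min. Aliquots were heated for 3 min across 48°C-58°C, pooled, and extracted in PBS with 0.5% NP-40 at 4°C; soluble protein was the supernatant after 21,000xg for 90 min. Soluble protein was quantified by TMTpro 16plex LC-MS/MS with channel sums equalised, and reported as log2 fold change in thermal stability against DMSO controls, with values from duplicates.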

[2] = compound: CC1=C(SC2=C1C(=N[C@H](C3=NN=C(N32)C)CC(=O)N)C4=CC=C(C=C4)Cl)C
In short: as §1

[3] = compound: CC1=C2C(=CC=C1)N=C(N(C2=O)C3=CC=CC=C3C)CN4C=NC5=C(N=CN=C54)N
In short: as §1

[4] = compound: Cc1sc2c(c1C)C(c1ccc(Cl)cc1)=N[C@@H](CC(=O)OC(C)(C)C)c1nnc(C)n1-2
In short: as §1

[5] = compound: c1ccc([C@@H]2C[C@H]2NC2CCNCC2)cc1
In short: as §1

Measured: log2 fold change

STAM2 (UniProt O75886)
inactive: [1] -0.015 | [2] 0.005 | [3] 0.014 | [4] 0.016 | [5] -0.001

SNX11 (UniProt Q9Y5W9)
UniProt Q9Y5W9, sequence (Q9Y5W9 whole entry, looked up): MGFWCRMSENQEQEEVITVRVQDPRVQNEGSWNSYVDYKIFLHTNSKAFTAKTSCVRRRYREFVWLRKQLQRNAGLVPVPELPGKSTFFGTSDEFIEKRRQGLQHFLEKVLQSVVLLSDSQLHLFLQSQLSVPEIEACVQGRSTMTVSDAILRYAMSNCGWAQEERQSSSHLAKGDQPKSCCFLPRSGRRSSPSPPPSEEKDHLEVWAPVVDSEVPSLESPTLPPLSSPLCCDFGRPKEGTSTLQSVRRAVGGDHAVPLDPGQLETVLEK
inactive: [1] 0.004 | [2] 0.063 | [3] 0.108 | [4] 0.057 | [5] -0.027

SUMO1 (UniProt P63165)
UniProt P63165, sequence (P63165 whole entry, looked up): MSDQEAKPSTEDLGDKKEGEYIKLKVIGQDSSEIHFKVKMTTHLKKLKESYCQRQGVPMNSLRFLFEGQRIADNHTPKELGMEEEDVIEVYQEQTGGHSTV
inactive: [1] -0.004 | [2] -0.097 | [3] -0.048 | [4] 0.231 | [5] 0.152

SLC25A36 (UniProt Q96CQ1)
UniProt Q96CQ1, sequence (Q96CQ1 whole entry, looked up): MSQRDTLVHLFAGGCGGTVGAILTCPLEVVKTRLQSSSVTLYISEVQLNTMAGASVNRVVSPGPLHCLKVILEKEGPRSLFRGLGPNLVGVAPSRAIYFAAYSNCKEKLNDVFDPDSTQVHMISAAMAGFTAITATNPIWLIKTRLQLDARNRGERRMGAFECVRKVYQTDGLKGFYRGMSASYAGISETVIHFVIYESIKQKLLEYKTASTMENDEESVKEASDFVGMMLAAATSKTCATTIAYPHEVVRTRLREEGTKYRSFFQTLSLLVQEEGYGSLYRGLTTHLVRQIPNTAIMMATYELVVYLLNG
inactive: [1] 0.027 | [2] -0.041 | [3] -0.066 | [4] 0.051 | [5] -0.008

TK1 (UniProt P04183)
UniProt P04183, sequence (P04183 whole entry, looked up): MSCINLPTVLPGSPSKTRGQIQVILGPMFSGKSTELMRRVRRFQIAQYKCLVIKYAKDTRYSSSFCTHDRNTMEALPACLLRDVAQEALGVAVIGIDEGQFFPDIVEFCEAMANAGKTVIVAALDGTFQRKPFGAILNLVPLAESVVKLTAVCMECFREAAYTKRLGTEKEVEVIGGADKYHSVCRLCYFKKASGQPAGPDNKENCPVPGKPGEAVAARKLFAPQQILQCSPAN
inactive: [1] 0.002 | [2] -0.008 | [3] -0.011 | [4] -0.019 | [5] 0.008

SPG21 (UniProt Q9NZD8)
UniProt Q9NZD8, sequence (Q9NZD8 whole entry, looked up): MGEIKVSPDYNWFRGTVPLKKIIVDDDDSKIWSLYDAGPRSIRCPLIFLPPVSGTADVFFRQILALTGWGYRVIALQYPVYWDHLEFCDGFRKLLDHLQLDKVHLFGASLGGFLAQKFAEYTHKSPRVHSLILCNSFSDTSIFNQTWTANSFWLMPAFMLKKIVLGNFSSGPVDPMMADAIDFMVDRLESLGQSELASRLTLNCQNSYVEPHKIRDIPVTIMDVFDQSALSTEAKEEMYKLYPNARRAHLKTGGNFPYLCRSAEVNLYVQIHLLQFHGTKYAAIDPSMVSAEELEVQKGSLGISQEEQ
inactive: [1] -0.128 | [2] -0.035 | [3] 0.031 | [4] -0.062 | [5] -0.02

SURF1 (UniProt Q15526)
UniProt Q15526, sequence (Q15526 whole entry, looked up): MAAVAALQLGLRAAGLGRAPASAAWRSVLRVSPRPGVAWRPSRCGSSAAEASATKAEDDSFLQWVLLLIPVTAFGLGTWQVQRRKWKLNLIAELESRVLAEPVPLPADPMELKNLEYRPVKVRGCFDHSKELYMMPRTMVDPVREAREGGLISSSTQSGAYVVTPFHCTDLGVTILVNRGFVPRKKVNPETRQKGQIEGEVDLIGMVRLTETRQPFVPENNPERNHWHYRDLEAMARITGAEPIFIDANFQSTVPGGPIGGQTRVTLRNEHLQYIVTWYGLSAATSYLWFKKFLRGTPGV
inactive: [1] -0.015 | [2] -0.018 | [3] 0.15 | [4] -0.101 | [5] 0.063

THYN1 (UniProt Q9P016)
UniProt Q9P016, sequence (Q9P016 whole entry, looked up): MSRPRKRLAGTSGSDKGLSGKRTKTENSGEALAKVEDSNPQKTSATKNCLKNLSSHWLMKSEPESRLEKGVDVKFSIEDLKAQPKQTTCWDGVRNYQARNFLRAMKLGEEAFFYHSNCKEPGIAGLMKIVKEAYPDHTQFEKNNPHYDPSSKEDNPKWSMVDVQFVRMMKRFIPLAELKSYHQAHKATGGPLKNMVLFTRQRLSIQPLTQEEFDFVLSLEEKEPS
inactive: [1] -0.024 | [2] 0.044 | [3] 0.043 | [4] 0.01 | [5] -0.067

STX17 (UniProt P56962)
UniProt P56962, sequence (P56962 whole entry, looked up): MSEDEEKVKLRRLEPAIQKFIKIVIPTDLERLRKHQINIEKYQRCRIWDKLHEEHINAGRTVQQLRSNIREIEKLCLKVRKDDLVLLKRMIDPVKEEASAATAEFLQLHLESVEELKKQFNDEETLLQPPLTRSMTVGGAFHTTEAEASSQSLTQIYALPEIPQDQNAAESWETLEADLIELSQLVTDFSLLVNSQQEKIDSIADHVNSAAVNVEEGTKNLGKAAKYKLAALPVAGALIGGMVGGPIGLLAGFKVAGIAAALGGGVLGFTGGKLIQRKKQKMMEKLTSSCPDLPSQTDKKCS
inactive: [1] 0.03 | [2] 0.006 | [3] 0.029 | [4] 0.004 | [5] -0.058
